Results as given in PubChem BioAssay AID1159580 (chemical genetic matrix, 2015).
About 2,000 (36%) of roughly 5,500 compounds were called active. About 18% were inconclusive and are not listed. Rule as the data show it: active = normalized growth mostly below about 0.91 (no sharp cut-off); inconclusive = no clear call, values can overlap the other calls; inactive = mostly above about 0.92. The list shows a part of the results.

Experiment: chemical genetic growth profiling, strain panel (AID 1159580);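 also: tested at 20 µM; growth read once vehicle control cultures reached saturation at 30 °C; 1 = growth at the plate median or of vehicle wells; lower values mean less growth of the strain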
Details: S. cerevisiae deletion strains, growth OD
[1] = locus YHR030C, strain SLT2, active compounds read low
[2] = locus YHR079C, strain IRE1, active compounds read low
[3] = locus YJL095W, strain BCK1, active compounds read low
[4] = locus YJR066W, strain TOR1, active compounds read low
[5] = locus YLR113W, strain HOG1, active compounds read low
[6] = locus YNL183C, strain NPR1, active compounds read low
[7] = locus YOR231W, strain MKK1, active compounds read low
[8] = locus YPL256C, strain CLN2, active compounds read low

Measured: normalized growth

OC[C@@H](O)[C@@H](O)[C@H](O)[C@@H](O)CO
inactive: [1] 0.986 | [2] 0.96 | [3] 0.992 | [4] 0.946 | [5] 0.989 | [6] 0.947 | [7] 0.989 | [8] 1.01

CCCc1cc(C(N)=S)ccn1
inactive: locus YAL021C, strain ccr4, active compounds read low 0.966 | locus YAL026C, strain drs2, active compounds read low 0.982 | locus YAL030W, strain snc1, active compounds read low 0.985 | locus YBL061C, strain skt5, active compounds read low 0.975 | locus YBR009C, strain hhf1, active compounds read low 0.939 | locus YBR023C, strain chs3, active compounds read low 0.963 | locus YBR171W, strain sec66, active compounds read low 0.955 | locus YBR231C, strain swc5, active compounds read low 0.981 | locus YBR279W, strain paf1, active compounds read low 0.97 | locus YCL011C, strain gbp2, active compounds read low 0.974 | locus YCL016C, strain dcc1, active compounds read low 0.985 | locus YCL069W, strain vba3, active compounds read low 0.963 | locus YCR088W, strain abp1, active compounds read low 0.966 | locus YDL005C, strain med2, active compounds read low 0.959 | locus YDL040C, strain nat1, active compounds read low 0.964 | locus YDR001C, strain nth1, active compounds read low 0.971 | locus YDR069C, strain doa4, active compounds read low 0.95 | locus YDR137W, strain rgp1, active compounds read low 0.976 | locus YDR159W, strain sac3, active compounds read low 0.89 | locus YDR195W, strain ref2 0.976 | locus YDR297W, strain sur2, active compounds read low 0.975 | locus YDR334W, strain swr1, active compounds read low 0.929 | locus YDR335W, strain msn5, active compounds read low 0.961 | locus YDR392W, strain spt3, active compounds read low 0.886 | locus YEL003W, strain gim4, active compounds read low 0.972 | locus YEL037C, strain rad23, active compounds read low 0.964 | locus YEL061C, strain CIN8 (second series), active compounds read low 0.96 | locus YER015W, strain faa2, active compounds read low 0.978 | locus YER016W, strain bim1, active compounds read low 0.988 | locus YER111C, strain swi4, active compounds read low 0.988 | locus YER155C, strain BEM2 (second series), active compounds read low 0.958 | locus YFR010W, strain ubp6, active compounds read low 0.948 | locus YGL167C, strain pmr1, active compounds read low 0.939 | locus YGL173C, strain kem1, active compounds read low 0.966 | locus YGL227W, strain vid30, active compounds read low 0.974 | locus YGL240W, strain doc1, active compounds read low 0.953 | locus YGL253W, strain hxk2, active compounds read low 0.952 | locus YHR013C, strain ard1, active compounds read low 0.954 | locus YHR027C, strain rpn1, active compounds read low 0.967 | [1] 1.01 | [2] 1.02 | locus YHR142W, strain chs7, active compounds read low 0.981 | locus YJL092W, strain hpr5, active compounds read low 0.971 | locus YJL095W, strain BCK1 (second series), active compounds read low 0.978 | [3] 1.02 | locus YJL115W, strain asf1, active compounds read low 0.948 | locus YJL129C, strain trk1, active compounds read low 0.981 | locus YJL154C, strain vps35, active compounds read low 0.96 | locus YJL164C, strain tpk1, active compounds read low 0.971 | locus YJL166W, strain qcr8, active compounds read low 0.95 | [4] 0.925 | locus YKL160W, strain elf1, active compounds read low 0.989 | locus YKR026C, strain gcn3, active compounds read low 0.942 | locus YKR091W, strain srl3, active compounds read low 0.96 | locus YLL001W, strain dnm1, active compounds read low 0.954 | locus YLL026W, active compounds read low 0.985 | locus YLL041C, strain sdh2, active compounds read low 0.964 | locus YLR027C, strain aat2, active compounds read low 0.98 | [5] 0.997 | locus YLR221C, strain rsa3, active compounds read low 0.956 | locus YLR258W, strain gsy2, active compounds read low 0.966 | locus YLR262C, strain YPT6 (second series), active compounds read low 0.943 | locus YLR320W, strain mms22, active compounds read low 0.937 | locus YLR342W, strain FKS1, active compounds read low 0.981 | locus YLR357W, strain rsc2, active compounds read low 0.888 | locus YLR370C, strain arc18, active compounds read low 0.955 | locus YLR384C, strain iki3, active compounds read low 0.971 | locus YML120C, strain ndi1, active compounds read low 0.964 | locus YMR058W, strain fet3, active compounds read low 0.981 | locus YMR125W, strain sto1, active compounds read low 0.918 | locus YMR129W, active compounds read low 0.961 | locus YMR205C, strain PFK2, active compounds read low 0.955 | locus YMR231W, strain pep5, active compounds read low 0.967 | locus YNL071W, strain lat1, active compounds read low 0.958 | [6] 0.942 | locus YNL209W, strain ssb2, active compounds read low 0.955 | locus YNL248C, strain rpa49, active compounds read low 0.925 | locus YNL322C, strain KRE1 (second series), active compounds read low 0.966 | locus YNR049C, strain mso1, active compounds read low 0.948 | locus YOR001W, strain rrp6, active compounds read low 0.938 | locus YOR070C, strain gyp1, active compounds read low 0.98 | locus YOR080W, strain dia2, active compounds read low 0.942 | locus YOR083W, strain WHI5, active compounds read low 0.946 | locus YOR106W, strain vam3, active compounds read low 0.983 | [7] 1 | locus YOR265W, strain rbl2, active compounds read low 0.978 | locus YOR270C, strain vph1, active compounds read low 0.931 | locus YOR290C, strain snf2, active compounds read low 0.989 | locus YPL051W, strain arl3, active compounds read low 0.989 | locus YPL078C, strain atp4, active compounds read low 0.991 | locus YPL106C, strain sse1, active compounds read low 0.956 | locus YPL240C, strain hsp82, active compounds read low 0.976 | [8] 1.01
